The source of these data is article PMC8384837, “Expanding the binding specificity for RNA recognition by a PUF domain”.

Substitutions are numbered along the chain they refer to.

Common to all, as to test: yeast three-hybrid, YBZ-1, SC-Leu-His + 0.5 mM 3-AT, 4 days
What all share (conditions): tags: N-Gal4 AD-HA kept; label: inside an RPR1-promoter hybrid RNA with tandem MS2 sites; ssRNA

One assay has as its target PUM1 PUF domain R8-QWN (Homo sapiens, UniProt Q14671 828-1176, N1122Q;Y1123W;Q1126N). The gist of the method:
(§1)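 Matching RNA elements and Pumilio-1 PUF domain libraries, randomized at the three base-contacting residues of every repeat, were co-expressed from a centromeric plasmid in strain YBZ-1 (LexA–MS2 coat fusion, HIS3 reporter). The repeat regions were PCR-amplified and Illumina-sequenced from cells grown four days on SC-Leu (input) or SC-Leu-His + 0.5 mM 3-AT (selection). The interaction score is the log change in variant frequency from input to selection. It is computed in log2, with a pseudocount of 1 for absent variants.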

Another assay addresses PUM1 PUF domain R8-KRA (Homo sapiens, UniProt Q14671 828-1176, N1122K;Y1123R;Q1126A). In a few lines: as §1
Another assay deals with PUM1 PUF domain R8-FHK (Homo sapiens, UniProt Q14671 828-1176, N1122F;Y1123H;Q1126K). In a few lines: as §1
The target of a further assay is PUM1 PUF domain R5-NDI (Homo sapiens, UniProt Q14671 828-1176, C1007N;R1008D;Q1011I). The gist of the method:
as §1

The next assay addresses PUM1 PUF domain R5-KYF (Homo sapiens, UniProt Q14671 828-1176, C1007K;R1008Y;Q1011F). The gist of the method:
as §1

A further assay addresses PUM1 PUF domain R5-SNR (Homo sapiens, UniProt Q14671 828-1176, C1007S;R1008N;Q1011R). In a few lines: as §1
A further assay deals with PUM1 PUF domain R5-DQR (Homo sapiens, UniProt Q14671 828-1176, C1007D;R1008Q;Q1011R). The gist of the method: as §1
The target of a further assay is PUM1 PUF domain R5-HRP (Homo sapiens, UniProt Q14671 828-1176, C1007H;Q1011P). In a few lines: as §1
The target in another assay is PUM1 PUF domain R8-LWK (Homo sapiens, UniProt Q14671 828-1176, N1122L;Y1123W;Q1126K). In a few lines:
as §1

The target in another assay is T1, PUM1 PUF domain R6-TWL (Homo sapiens, UniProt Q14671 828-1176, N1043T;Y1044W;Q1047L).
T1 sequence: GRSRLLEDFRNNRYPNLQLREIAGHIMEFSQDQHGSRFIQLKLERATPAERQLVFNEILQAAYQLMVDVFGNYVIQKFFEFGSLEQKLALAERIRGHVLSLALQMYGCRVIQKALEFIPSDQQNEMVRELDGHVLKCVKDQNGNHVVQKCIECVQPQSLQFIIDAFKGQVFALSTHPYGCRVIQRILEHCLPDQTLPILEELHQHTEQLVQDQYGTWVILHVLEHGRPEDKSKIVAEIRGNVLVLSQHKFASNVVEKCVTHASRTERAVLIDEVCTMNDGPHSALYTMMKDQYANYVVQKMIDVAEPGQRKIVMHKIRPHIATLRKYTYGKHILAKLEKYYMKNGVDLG
In a few lines:
as §1

The target of another assay is PUM1 PUF domain R3-GFF (Homo sapiens, UniProt Q14671 828-1176, C935G;R936F;Q939F). In a few lines:
as §1

The target in another assay is T2, PUM1 PUF domain R6-LYC (Homo sapiens, UniProt Q14671 828-1176, N1043L;Q1047C).
T2 sequence: T1 sequence with T216L, W217Y, L220C
The gist of the method:
as §1

In the next assay the target is PUM1 PUF domain R1-GRS (Homo sapiens, UniProt Q14671 828-1176, S863G;Q867S). The gist of the method: as §1
For a further assay, the target named is PUM1 PUF domain R1-KSS (Homo sapiens, UniProt Q14671 828-1176, S863K;R864S;Q867S). In a few lines:
as §1

The next assay deals with PUM1 PUF domain R5-QRW (Homo sapiens, UniProt Q14671 828-1176, C1007Q;Q1011W). In a few lines:
as §1

A further assay concerns the target T3, PUM1 PUF domain R6-TYE (Homo sapiens, UniProt Q14671 828-1176, N1043T;Q1047E).
T3 sequence: T1 sequence with W217Y, L220E
The gist of the method: as §1

A further assay concerns the target PUM1 PUF domain R3-GVE (Homo sapiens, UniProt Q14671 828-1176, C935G;R936V;Q939E). In a few lines:
as §1

Another assay deals with PUM1 PUF domain R3-TWG (Homo sapiens, UniProt Q14671 828-1176, C935T;R936W;Q939G). The gist of the method: as §1
In the next assay the target is PUM1 PUF domain R7-EFG (Homo sapiens, UniProt Q14671 828-1176, S1079E;N1080F;E1083G). The gist of the method: as §1

Take “GGCUAGAACUAGUGGAUCCCCCGGCGCCCGGCGGCUCGAGCCCGGGUAAGCGUAAAUAGUCUGCAUGCCGCCGGGCGCCAUGCCUGCAGGUCGACUCUAGAAAACAUG”: the binding signal in the assay with PUM1 PUF domain R8-QWN is 3.25 log2 enrichment (interaction score); in the assay with PUM1 PUF domain R8-KRA it was 2.55 log2 enrichment (interaction score); with PUM1 PUF domain R8-FHK, 3.34 log2 enrichment (interaction score).

On to “GGCUAGAACUAGUGGAUCCCCCGGCGCCCGGCGGCUCGAGCCCGGGUAAGUGUUAAUAGUCUGCAUGCCGCCGGGCGCCAUGCCUGCAGGUCGACUCUAGAAAACAUG”, for which the binding signal with PUM1 PUF domain R5-NDI is 3.04 log2 enrichment (interaction score); in the assay with PUM1 PUF domain R5-KYF, 3.92 log2 enrichment (interaction score); in the assay with PUM1 PUF domain R5-SNR, 4.01 log2 enrichment (interaction score); in the assay with PUM1 PUF domain R5-DQR, 1.66 log2 enrichment (interaction score); in the assay with PUM1 PUF domain R5-HRP, 3.28 log2 enrichment (interaction score).

Regarding “GGCUAGAACUAGUGGAUCCCCCGGCGCCCGGCGGCUCGAGCCCGGGUAAGUGUAAAUAGUCUGCAUGCCGCCGGGCGCCAUGCCUGCAGGUCGACUCUAGAAAACAUG”, the binding signal with PUM1 PUF domain R8-LWK was 4.16 log2 enrichment (interaction score); with PUM1 PUF domain R6-TWL it was 0.99 log2 enrichment (interaction score); in the assay with PUM1 PUF domain R8-KRA, 1.2 log2 enrichment (interaction score); in the assay with PUM1 PUF domain R3-GFF it was 5.53 log2 enrichment (interaction score); in the assay with PUM1 PUF domain R6-LYC, 3.91 log2 enrichment (interaction score).

Regarding “GGCUAGAACUAGUGGAUCCCCCGGCGCCCGGCGGCUCGAGCCCGGGUAAGUGUAAAUCGUCUGCAUGCCGCCGGGCGCCAUGCCUGCAGGUCGACUCUAGAAAACAUG”, the values for the binding signal with PUM1 PUF domain R1-GRS and with PUM1 PUF domain R1-KSS were 2.75 log2 enrichment (interaction score) and 4.09 log2 enrichment (interaction score), respectively.

For “GGCUAGAACUAGUGGAUCCCCCGGCGCCCGGCGGCUCGAGCCCGGGUAAGUGUCAAUAGUCUGCAUGCCGCCGGGCGCCAUGCCUGCAGGUCGACUCUAGAAAACAUG”, the binding signal with PUM1 PUF domain R5-SNR was 6.17 log2 enrichment (interaction score); with PUM1 PUF domain R5-DQR, 3.91 log2 enrichment (interaction score); with PUM1 PUF domain R5-QRW it was 0.43 log2 enrichment (interaction score); with PUM1 PUF domain R5-HRP it was 1.78 log2 enrichment (interaction score).

Take “GGCUAGAACUAGUGGAUCCCCCGGCGCCCGGCGGCUCGAGCCCGGGUAAGUGAAAAUAGUCUGCAUGCCGCCGGGCGCCAUGCCUGCAGGUCGACUCUAGAAAACAUG”: the binding signal is 3.51 log2 enrichment (interaction score) with PUM1 PUF domain R6-TYE, 5.21 log2 enrichment (interaction score) in the assay with PUM1 PUF domain R6-TWL and 3.19 log2 enrichment (interaction score) in the assay with PUM1 PUF domain R6-LYC.

In the case of “GGCUAGAACUAGUGGAUCCCCCGGCGCCCGGCGGCUCGAGCCCGGGUAAGUGUAAGUAGUCUGCAUGCCGCCGGGCGCCAUGCCUGCAGGUCGACUCUAGAAAACAUG”, the binding signal with PUM1 PUF domain R3-GVE was 3.97 log2 enrichment (interaction score); in the assay with PUM1 PUF domain R3-TWG, 4.61 log2 enrichment (interaction score).

“GGCUAGAACUAGUGGAUCCCCCGGCGCCCGGCGGCUCGAGCCCGGGUAAGUGUGAAUAGUCUGCAUGCCGCCGGGCGCCAUGCCUGCAGGUCGACUCUAGAAAACAUG”: the binding signal in the assay with PUM1 PUF domain R5-QRW is 4.36 log2 enrichment (interaction score).

In the case of “GGCUAGAACUAGUGGAUCCCCCGGCGCCCGGCGGCUCGAGCCCGGGUAAGUCUAAAUAGUCUGCAUGCCGCCGGGCGCCAUGCCUGCAGGUCGACUCUAGAAAACAUG”, the binding signal with PUM1 PUF domain R7-EFG is 3.46 log2 enrichment (interaction score).

Take “GGCUAGAACUAGUGGAUCCCCCGGCGCCCGGCGGCUCGAGCCCGGGUAAGUGUAAUUAGUCUGCAUGCCGCCGGGCGCCAUGCCUGCAGGUCGACUCUAGAAAACAUG”: the binding signal with PUM1 PUF domain R3-TWG was 0.73 log2 enrichment (interaction score).
